Test results as given in the supplement of paper PMC13380429.

Tested on: Vero E6 infected with SARS-CoV-2
Assay: inhibition of SARS-CoV-2 cytopathic effect; higher = more antiviral protection, active = above 15
Details: 48 h

Measured: inhibition of SARS-CoV-2 cytopathic effect

N#Cc1ccncn1 [4-pyrimidinecarbonitrile]
inactive: 1 nM 3.43% | 8.33 nM 1.7% | 100 nM 4.16% | 833.33 nM 0.49% | 10000 nM -3.8%

O=C(OC[C@H]1O[C@@H](OC(=O)c2cc(O)c(O)c(OC(=O)c3cc(O)c(O)c(O)c3)c2)[C@H](OC(=O)c2cc(O)c(O)c(OC(=O)c3cc(O)c(O)c(O)c3)c2)[C@@H](OC(=O)c2cc(O)c(O)c(OC(=O)c3cc(O)c(O)c(O)c3)c2)[C@@H]1OC(=O)c1cc(O)c(O)c(OC(=O)c2cc(O)c(O)c(O)c2)c1)c1cc(O)c(O)c(OC(=O)c2cc(O)c(O)c(O)c2)c1 [tannic-acid]
inactive: 1 nM -0.39% | 8.33 nM 0.91% | 100 nM -0.77% | 833.33 nM -3.86% | 10000 nM -6.77%

Cc1noc(-c2ccc(-c3ccc(CC(=O)O)cc3)cc2)c1NC(=O)O[C@H](C)c1ccccc1
inactive: 1 nM 0.92% | 8.33 nM 0.35% | 100 nM -2.41% | 833.33 nM -3.36% | 10000 nM -4.34%

O=C(/C=C/c1ccc2ccc(C(F)(F)F)cc2n1)c1ccncc1
inactive: 1 nM 1.93% | 8.33 nM 0% | 100 nM -3.01% | 833.33 nM 0.28% | 10000 nM 5.19%

CCOc1cncc(/C=C/CCNC)c1
inactive: 1 nM 0.97% | 8.33 nM -1.63% | 100 nM -0.92% | 833.33 nM 0.41% | 10000 nM 3.59%

NC[C@@](O)(c1ccc(Cl)cc1)c1ccc(-c2cn[nH]c2)cc1
inactive: 1 nM -0.97% | 8.33 nM 1% | 100 nM -2.8% | 833.33 nM -3.57% | 10000 nM -13.7%
